Experimental findings from PubChem BioAssay AID651621 (National Center for Advancing Translational Sciences (NCATS), 2012) are described below.

Calls of active or inactive are those of the source.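 Rule for the calls: active = inhibition of 60% or more at 11 µM; inconclusive = inhibition from 30% up to under 60% at 11 µM; inactive = inhibition below 30% at 11 µM.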

As usually defined, the inhibition is the percentage by which the read-out fell short of the control.

Chain of Ubiquitin carboxyl-terminal hydrolase 1 (Homo sapiens) + WD repeat-containing protein 48 (Homo sapiens) (O94782 whole entry, looked up): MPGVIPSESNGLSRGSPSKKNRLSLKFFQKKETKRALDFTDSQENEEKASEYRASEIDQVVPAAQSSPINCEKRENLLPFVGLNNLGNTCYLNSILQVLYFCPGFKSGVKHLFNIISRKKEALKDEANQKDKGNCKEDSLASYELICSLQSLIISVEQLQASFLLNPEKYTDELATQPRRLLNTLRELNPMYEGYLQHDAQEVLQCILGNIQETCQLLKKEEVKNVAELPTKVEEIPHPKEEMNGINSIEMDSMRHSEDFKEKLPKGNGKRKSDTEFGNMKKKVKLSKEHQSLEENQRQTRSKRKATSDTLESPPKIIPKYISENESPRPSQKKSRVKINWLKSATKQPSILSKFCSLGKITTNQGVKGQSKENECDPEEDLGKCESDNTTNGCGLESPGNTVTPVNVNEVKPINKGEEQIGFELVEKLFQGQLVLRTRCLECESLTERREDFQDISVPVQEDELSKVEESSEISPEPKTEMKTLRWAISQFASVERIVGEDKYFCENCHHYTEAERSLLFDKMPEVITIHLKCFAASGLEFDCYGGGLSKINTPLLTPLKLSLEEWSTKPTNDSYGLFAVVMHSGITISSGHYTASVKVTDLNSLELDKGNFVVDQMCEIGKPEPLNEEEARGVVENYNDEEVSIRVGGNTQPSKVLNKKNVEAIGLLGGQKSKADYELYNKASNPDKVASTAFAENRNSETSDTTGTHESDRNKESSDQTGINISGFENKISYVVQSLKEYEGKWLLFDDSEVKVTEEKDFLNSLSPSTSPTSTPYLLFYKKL
Chain of Ubiquitin carboxyl-terminal hydrolase 1 (Homo sapiens) + WD repeat-containing protein 48 (Homo sapiens) (Q8TAF3 whole entry, looked up): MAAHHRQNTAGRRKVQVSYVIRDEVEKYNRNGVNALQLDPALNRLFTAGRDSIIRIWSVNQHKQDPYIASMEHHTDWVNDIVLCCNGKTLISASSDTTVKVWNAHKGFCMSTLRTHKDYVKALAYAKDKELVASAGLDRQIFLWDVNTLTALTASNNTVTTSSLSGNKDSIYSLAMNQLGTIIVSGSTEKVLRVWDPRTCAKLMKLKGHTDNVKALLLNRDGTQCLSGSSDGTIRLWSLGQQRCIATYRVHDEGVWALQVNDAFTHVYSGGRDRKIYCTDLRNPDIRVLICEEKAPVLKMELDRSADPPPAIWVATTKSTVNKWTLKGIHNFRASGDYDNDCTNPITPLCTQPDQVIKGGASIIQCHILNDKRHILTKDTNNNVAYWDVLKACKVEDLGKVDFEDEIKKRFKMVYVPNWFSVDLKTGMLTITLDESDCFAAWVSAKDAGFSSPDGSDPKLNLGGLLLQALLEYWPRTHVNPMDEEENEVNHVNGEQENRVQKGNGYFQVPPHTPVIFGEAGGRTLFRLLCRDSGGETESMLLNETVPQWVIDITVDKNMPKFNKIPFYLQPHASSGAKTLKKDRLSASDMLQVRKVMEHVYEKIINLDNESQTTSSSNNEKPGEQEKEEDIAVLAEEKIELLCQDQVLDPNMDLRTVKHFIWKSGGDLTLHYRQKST

This assay concerns the target Ubiquitin carboxyl-terminal hydrolase 1 (Homo sapiens) + WD repeat-containing protein 48 (Homo sapiens) (UniProt O94782+Q8TAF3). Put plainly: Inhibitors of USP1/UAF1: SAR in USP1/UAF1 diubiquitin SDS-PAGE gel assay. As to conditions: purified USP1/UAF1, K63 diubiquitin cleavage, at 11 µM, hits give high values. An excerpt:
Deubiquitinating enzymes (DUBs) are a class of enzymes that can cleave isopeptide bond formed between the C-terminal carboxylate of ubiquitin and a lysine side-chain amino group on the target protein. Among them, ubiquitin specific proteases (USPs) constitute the largest DUB family. Human USPs are emerging as promising targets for pharmacological intervention because of their connection to a number of human diseases, including prostate, colon and breast cancer (1, 2), pediatric acute lymphoblastic leukemia (3), and familial cylindromatosis (4). The advantage of inhibiting USPs lies in the potential specificity of therapeutic intervention that can lead to better efficacy and reduce nonspecific side effects. In a collaboration between the University of Delaware and the NIH Chemical Genomics Center, a high-throughput screen assay was developed to screen for USP1/UAF1 inhibitors (5). This assay is a orthogonal assay that tested for activity in a USP1/UAF1 diubiquitin SDS-PAGE gel assay. NIH Chemical Genomics Center [NCGC] […]
The inhibition assay contains 100 nM for USP1/UAF1, 2 microM K63 linked diubiquitin, and inhibitors at varied concentrations (0.08 microM - 114 microM). […] The intensity of the individual diubiquitin and monoubiquitin band was quantified using Quantity One 4.3.1 (Biorad, Hercules, CA). The percentage of the conversion was determined and used to calculate the reaction rate. […]
For the compound `Cc1cnc(-c2ccccc2C(C)C)nc1NCc1ccc(-n2ccnn2)cc1`, the inhibition is 98.5% (active).
